Only some compounds are listed: those with a hit (about 6.9% of all), similar ones and a draw of the others.
MCF10A rereplic – DNA re-replication induction in MCF 10a cells; actives 2.9% (n = 350,000); Potency, µM (highest dose often 46.1 µM), for inactives: top-dose activity, positive = re-replication, hits mostly activators; AID 624296; MCF 10A DNA re-replication, Hoechst nuclear intensity, 48 h; note: potency is the fitted concentration of half-maximal effect; % of control where 0% means no effect; nearly all actives have a fitted effect of over 50% in size
IL1B secr inh – inhibitors of inflammasome signaling (IL-1 beta secretion). THP-1 LPS/ATP IL-1B secretion, AlphaLISA, 16 h; active compounds read low. activity change, % at 57.5 µM. actives 4.7% (n = 360,000). AID 743279; in the data active = activity change below about -50%; inconclusive = mostly about -30% to -49%; note: % is set by controls: 0 for no effect and ±100 for the full control effect
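Secreted IL-1B measured by AlphaLISA bead assay after 16 h compound exposure of THP-1 cells; compounds (final up to 57.5 uM) added 1 h before LPS (250 ng/mL) and ATP (1.25 mM) stimulation; lower signal means less secretion.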
Giardia kill – kills Giardia lamblia. activity change, % at 7.66 µM, hits read low. actives 0.15% (n = 340,000). AID 540267. Giardia lamblia trophozoite viability; in the data active = activity change below about -80%; inconclusive = between about -30% and that limit;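 note: parasites exposed to compound for two days anaerobically before the ATP read; % is set by controls: 0 for no effect and ±100 for the full control effect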
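Anaerobic 48 hrs incubation at 37 deg C of 100 trophozoites/well with test compounds; ATPLite 1-Step luminescence, 15-30 min RT, reports cellular ATP as viability.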
SW480 rereplic – DNA re-replication induction in SW480 cells; AID 624297; SW480 DNA re-replication, Hoechst DNA content imaging, 48 h; actives 1.8% (n = 340,000); Potency, µM (series often up to 46.1 µM), inactives show top-dose re-replication activation, usual class: activators; note: potency is the fitted concentration of half-maximal effect; % of control where 0% means no effect; nearly all actives have a fitted effect of over 55% in size
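250 cells/well; 23 nL cpd via pin tool; 48 hr, 37 C, 5% CO2; Hoechst 40 min; imager read of total nuclear intensity, ex 405/em 500-530 nm.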
Vif-APOBEC3F blk – blocks the Vif interaction with APOBEC3F. Potency, µM (doses to about 46.1 µM), without a hit: at the top dose activity, negative = active. actives 0.2% (n = 390,000). HeLa A3F-eYFP + Vif (tagged APOBEC3F with the HIV-1 protein that degrades it), YFP fluorescence increase. AID 602313; note: potency is the fitted concentration of half-maximal effect; % of control where 0% means no effect; nearly all actives have a fitted effect of over 65% in size
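HeLa cells stably expressing Vif plus C-terminally eYFP-tagged A3F were seeded, incubated overnight at 37 deg C, dosed with compound, incubated overnight again at 37 deg C. Yellow fluorescence (Ex 488/Em 500-530) reported blocked Vif-mediated A3F-eYFP degradation.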
Vif-APOBEC3G blk – inhibitors of Vif-APOBEC3G interaction; actives 0.076% (n = 410,000); HeLa A3G-eYFP + Vif (tagged APOBEC3G with the HIV-1 protein that degrades it), YFP fluorescence, overnight; Potency, µM (doses to about 46.1 µM), inactives show top-dose activity, negative = active, actives largely listed as inhibitors; Q9HC16; note: potency is the fitted concentration of half-maximal effect; % is set by controls: 0 for no effect and ±100 for the full control effect; nearly all actives have a fitted effect of over 60% in size
Target sequence (Q9HC16 whole entry, looked up): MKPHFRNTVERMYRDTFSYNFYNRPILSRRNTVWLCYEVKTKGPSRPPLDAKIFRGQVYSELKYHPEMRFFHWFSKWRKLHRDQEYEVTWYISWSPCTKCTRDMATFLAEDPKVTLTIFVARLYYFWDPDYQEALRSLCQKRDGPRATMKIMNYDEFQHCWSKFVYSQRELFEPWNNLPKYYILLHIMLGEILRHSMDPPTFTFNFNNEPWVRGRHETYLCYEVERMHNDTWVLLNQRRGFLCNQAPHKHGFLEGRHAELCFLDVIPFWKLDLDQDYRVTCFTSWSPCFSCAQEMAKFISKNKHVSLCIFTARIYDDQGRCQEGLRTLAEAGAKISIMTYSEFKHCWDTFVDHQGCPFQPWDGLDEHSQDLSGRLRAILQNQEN
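HeLa cells stably expressing Vif and C-terminally eYFP-tagged A3G, seeded overnight at 37 deg C, then exposed to compound by pintool overnight at 37 deg C. Rise in yellow fluorescence (Ex 488/Em 500-530, Acumen) marks blocked Vif-driven A3G degradation.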
Numbers without * were called inactive; ? = inconclusive; . = no result shown. Unless noted, calls come from the whole dose curve; as a rule, active = well fitted curve in the direction sought with a large enough effect; inconclusive = small, poorly fitted or top-dose-only effect, or another doubt; inactive = no such curve, though single readings can be large; an effect the other way counts as inactive or inconclusive.

SMILES	MCF10A rereplic	IL1B secr inh	Giardia kill	SW480 rereplic	Vif-APOBEC3F blk	Vif-APOBEC3G blk
COC(=O)CNc1nc(-c2cccnc2)nc2ccccc12	17.1%	-2.7	-11.2	4.0%	-2.1%	1.4%
CCOc1ccccc1CNC(=O)c1cccn1-c1nnc(N2CCCC2)s1	.	.	.	.	-18.9%	3.6%
CCOC(=O)c1sc2c(c1C)C(c1cccs1)C1=C(CCCC1=O)N2 (centres undefined)	9.2µM*	-4.2	-10.7	?	5.4%	-11.7%
CCOc1ccc(NC(=O)C2(c3cccs3)CCOCC2)cc1	.	.	.	.	-2.9%	0.9%
CCN(CC)CC(C)(C)NS(=O)(=O)c1ccc(Cl)cc1	2.5%	-2.5	-1.9	?	-10.7%	0.1%
C=CCSc1nc2ccccc2n1C(=O)/C=C/c1cc(OC)c(OC)c(OC)c1	3.26µM*	-104.1*	3.6	?	-1.8%	?
CCOC(=O)[C@]12CCC=C1N(Cc1ccc(Cl)cc1Cl)C(=O)[C@H](CC(=O)NCc1ccccc1)C2	.	-63.5*	.	.	.	.
CC(C)C[C@@H](CO)N(Cc1ccccc1)S(=O)(=O)N(Cc1ccccc1)[C@H](CO)CC(C)C	?	-78.5*	-13.5	11.2%	5.2%	-20.6%
CC(/C=C1\SC(=S)N(NC(=O)c2ccc(O)cc2)C1=O)=C\c1ccccc1	?	-75.7*	3.5	0.9%	-1.5%	-0.9%
C[C@@H]1CN([C@@H](C)CO)C(=O)Cc2cc(NC(=O)Nc3ccc(F)cc3)ccc2O[C@@H]1CN(C)Cc1ccc(Cl)c(Cl)c1	20.3%	-54.2*	-7.3	-27.1%	-4.1%	-18.6%
Fc1ccc(CNc2nc(-c3cccnc3)nc3ccccc23)cc1	74.2%	-68.6*	-8.1	?	-17.1%	0.9%
CC1CC(C)CN(S(=O)(=O)c2ccc(NC(=O)c3ccc(=O)[nH]c3)cc2)C1 (centres undefined)	5.8µM*	9.6	-4.1	?	-1.6%	?
OC[C@H]1O[C@H](c2nc(-c3nc(-c4cccc(-n5cccc5)c4)no3)cs2)C[C@@H]1O	.	-2.7	.	.	.	-4.0%
COc1cc(CNCCSc2nnnn2C)cc(Br)c1OCc1ccccc1F	?	-1.7	16.1	22.2%	-3.1%	-0.4%
COc1ccccc1N1CCN(/N=C/c2ccc(O)c(O)c2)CC1	17.4%	9.3	12.4	13µM*	-1.2%	-15.8%
O=C(/C=C/c1c(F)cccc1Cl)c1ccc(O)cc1	3.26µM*	?	16.2	?	-24.7%	-22.6%
Cc1cc(NCCCn2ccnc2)n2nc(C)c(-c3ccccc3)c2n1	-0.1%	-22.4	-17.0	-0.5%	-10.1%	-2.2%
O=C1Nc2ccccc2/C1=C/c1cccnc1	?	-65.2*	-0.3	?	-2.5%	0.8%
CCc1ccc(C2/C=C\CNC(c3ccccc3)C(=O)N2Cc2ccc(C)cc2)cc1 (centres undefined)	.	.	-4.1	.	.	3.2%
O=C(NCCc1ccccc1Cl)c1sc2ncccc2c1-n1cccc1	.	.	.	.	-6.3%	-12.1%
Cn1c(=O)[nH]c(=O)c2c1nc1n2CCN1c1ccccc1	.	.	.	.	-6.3%	-0.2%
Cc1ccc(S(=O)(=O)CCC(=O)N(CCCN2CCOCC2)c2nc3ccccc3s2)cc1	?	-72.0*	-2.8	85.1%	-6.3%	-14.1%
CCN(CC)CCCN(C(=O)c1ccccc1F)c1nc(-c2ccc(OC)cc2)cs1	?	-65.3*	12.2	?	-0.5%	-0.2%
Fc1ccc(/C=N/Nc2nc3ccccc3[nH]2)cc1F	3.2%	?	48.3	-6.0%	3.2%	-0.8%
O=C(NCc1cccc(Cl)c1)c1ccc(S(=O)(=O)Nc2cccc(C(F)(F)F)c2)cc1	?	-77.9*	7.8	3.1%	-19.9%	-18.6%
SMILES	MCF10A rereplic	IL1B secr inh	Giardia kill	SW480 rereplic	Vif-APOBEC3F blk	Vif-APOBEC3G blk
CC(C)=CCC/C(C)=C/CNC(=O)C[C@H]1C[C@H](C(=O)N2CCCCC2)[C@@]2(CCc3ccccc3)c3[nH]c4cc(CCC(=O)N(C)C)ccc4c3CCN2C1=O	-34.1%	-68.5*	-0.3	-37.8%	4.0%	-0.1%
C[C@H](CO)N1C[C@H](C)[C@H](CN(C)Cc2ccncc2)Oc2ccc(NC(=O)Nc3ccc(C(F)(F)F)cc3)cc2CC1=O	?	-10.0	0.3	?	-4.2%	-8.1%
O=C1NN(c2ccccc2)C(=O)/C1=C/c1ccc(Sc2ccc(Cl)cc2)o1	4.61µM*	15.2	?	29.4%	3.1%	0.0%
CC(C)(C)C1CCc2c(sc(NC(=O)CSc3ncn[nH]3)c2C#N)C1 (centres undefined)	?	?	-1.3	?	0.9%	-15.4%
Cc1ccc(S(=O)(=O)N2CCN(c3nc(-c4ccc(F)cc4)nc4cc(Cl)ccc34)CC2)cc1	.	.	-2.3	.	.	-0.5%
O=C1Nc2cc(C(=O)NCCN3CCCCCC3)ccc2S/C1=C\c1ccccc1	?	-92.6*	?	7.8%	7.3%	?
Cc1ccccc1OCC(=O)Nc1ccccc1NC(=O)c1ccco1	12.5%	30.7	-5.9	1.5%	-13.4%	-4.9%
C[C@@H](CSc1ccccc1)CN1CC[C@H](C(C)(C)C)CCC1=O	?	-11.3	16.9	-6.4%	-2.6%	-3.5%
O=C(Nc1ccc(F)cc1)[C@H](Cc1ccccc1)N1Cc2ccccc2C1=O	.	.	.	.	-12.3%	-2.6%
CCCCCn1nc(C(=O)OCC(=O)c2c(N)n(C)c(=O)n(C)c2=O)c2ccccc2c1=O	0.0%	-52.5*	7.2	-5.7%	-12.0%	2.8%
O=C(/C=C/c1ccccc1Cl)c1ccc(O)cc1	?	-95.2*	-1.3	?	-13.3%	-27.2%
COc1ccc(C(=O)NCC(c2cccs2)S(=O)(=O)c2ccc(F)c(C)c2)cc1 (centres undefined)	.	.	.	.	-8.5%	3.0%
O=C(CNC1CCCCC1)Nc1ccc(S(=O)(=O)N2CCCCC2)cc1	15.9%	-63.1*	-0.4	5.7%	-16.5%	-3.1%
COc1ccc2c(c1)CCc1c(C(=O)N3CCCc4ccccc43)noc1-2	?	-52.6*	-4.6	11.6%	4.1%	4.5%
CCN(CC)C(=O)[C@H]1C[C@H](CC(=O)NCc2ccc(OC)c(OC)c2)C(=O)N2CCc3c([nH]c4ccc(Cl)cc34)[C@]12C	-7.8%	15.8	-15.2	-4.5%	6.5%	1.4%
COC(=O)c1cc2oc3ccccc3c2n1Cc1nc(-c2ccc(OC)cc2)oc1C	.	.	.	.	1.5%	5.8%
CC(C)(C)N(NC(=O)Nc1ccc(F)cc1)C(=O)c1ccccc1	7.9%	-12.7	-10.6	-4.6%	1.7%	-0.7%
COc1ccccc1C#Cc1ccc2c(=O)c3ccccc3n(C)c2c1	20.6µM*	24.4	-10.6	-4.3%	-4.0%	1.5%
C/C(=C\C=C\c1ccccc1)C(=O)c1c(C)cc(C)[nH]c1=O	10.1%	2.1	-1.3	-4.7%	0.6%	0.1%
COc1ccc(CCNC(=O)CCc2c(C)c3ccc(O)c(C)c3oc2=O)cc1	.	.	.	.	-2.2%	5.5%
CC(=O)N(CCC(c1ccco1)C(C)C)Cc1ccc(Cl)cc1 (centres undefined)	4.11µM*	.	5.5	-2.8%	-8.3%	-14.1%
CCc1nn(CC(=O)N2CCN(c3cccc(C(F)(F)F)c3)CC2)c(=O)c2cccn12	.	.	.	.	0.5%	-1.3%
